# The list is not random: actives were taken first. Their share in the collection is about 18%.
# DT40 TDP1 no CPT – qHTS for Inhibitors of human tyrosyl-DNA phosphodiesterase 1 (TDP1): qHTS in cells in absence of CPT. AID 686978, 2013. Potency, µM (series often up to 46.2 µM), for inactives: at the top dose activity change, negative = growth inhibition, actives largely listed as inhibitors. DT40 Tdp1-/- hTDP1 cells, no CPT, ATP luminescence, 48 h. 420,000 tested, 15% active; further: potency means the concentration at half of the fitted maximal effect; nearly all actives have a fitted effect of over 55% in size
#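 Chicken DT40 Tdp1-/- cells complemented with human TDP1, screened without camptothecin (DMSO vehicle only), 400 cells/well. Compounds pin-transferred, cells incubated at 37 °C for at least 48 hr. Growth read as ATP-dependent luminescence (CellTiter-Glo, 30 min at RT).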
# RORg inh – blocks mouse ROR gamma transcriptional activity | P51450 | Drosophila S2 Gal4-RORgamma UAS-luciferase reporter, 20 h | Potency, µM (series often up to 53.6 µM), for inactives: at the top dose activity change, negative = inhibition, usual class: inhibitors | 310,000 tested, 5.4% active | AID 2551; further: potency means the concentration at half of the fitted maximal effect; nearly all actives have a fitted effect of over 60% in size
# Target sequence (P51450 whole entry, looked up, the tested form may be a part): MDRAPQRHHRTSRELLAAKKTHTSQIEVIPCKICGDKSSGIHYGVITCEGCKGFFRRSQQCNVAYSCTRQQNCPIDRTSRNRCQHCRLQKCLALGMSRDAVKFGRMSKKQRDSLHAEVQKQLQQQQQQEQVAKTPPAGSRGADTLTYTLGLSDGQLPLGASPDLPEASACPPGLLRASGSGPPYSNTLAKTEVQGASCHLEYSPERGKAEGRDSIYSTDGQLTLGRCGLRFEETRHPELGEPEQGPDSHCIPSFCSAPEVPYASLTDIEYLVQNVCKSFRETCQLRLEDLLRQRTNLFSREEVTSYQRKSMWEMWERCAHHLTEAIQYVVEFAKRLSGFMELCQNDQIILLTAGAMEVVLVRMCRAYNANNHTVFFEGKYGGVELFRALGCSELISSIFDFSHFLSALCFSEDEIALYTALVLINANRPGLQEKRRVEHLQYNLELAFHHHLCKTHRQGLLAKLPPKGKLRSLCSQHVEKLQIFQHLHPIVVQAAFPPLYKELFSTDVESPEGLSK
#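 Stable Schneider cell line, Gal4 DNA-binding domain fused to ROR gamma, UAS-luciferase. Cmpd 1 hr RT → CuSO4 700 uM final → 20 hr RT → luciferase reagent 10 min → luminescence.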
# TDP1 cell CPT – growth inhibition of DT40 Tdp1-/-;hTDP1 cells with camptothecin (screen for TDP1 inhibitors) | chicken DT40 Tdp1-/-;hTDP1 cells + 20 nM CPT, ATP luminescence, 48 h | Potency, µM (top dose mostly 46.2 µM), without a hit: at the top dose activity change, negative = growth inhibition, hits mostly inhibitors | 420,000 tested, 12% active | AID 686979; further: potency means the concentration at half of the fitted maximal effect; nearly all actives have a fitted effect of over 55% in size
#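 Chicken DT40 Tdp1-/- cells complemented with human TDP1, 400 cells/well, exposed to compounds plus 20 nM camptothecin for at least 48 h at 37 C; viability read as ATP content by CellTiter-Glo luminescence.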
# LDHA inh – LDHA (human) enzyme inhibition | activity change, % (values are at about 110 or 230 µM) | 480,000 tested, 0.15% active | P00338 | purified LDHA, NADH/diaphorase-resazurin fluorescence; active compounds read low; in the data active means activity change below about -30%; inconclusive means mostly about -25% to -30%;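 further: plate controls were DMSO wells for no effect and wells without enzyme for full effect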
#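 Human LDH5 (2 nM) was incubated with 0.06 mM NADH and 0.2 mM pyruvate for 5 min at room temperature in Tris pH 7.4. Remaining NADH was coupled through diaphorase/resazurin, and resorufin fluorescence was read at 0 and 20 min.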
# VP16 counter – inhibits Gal4-VP16 luciferase reporter, ROR gamma counter-screen. 310,000 tested, 3.5% active. Potency, µM (doses to about 53.6 µM), inactives show at the highest dose activity, negative = inhibition, actives largely listed as inhibitors. AID 2546. Drosophila S2 Gal4-VP16 UAS-luciferase, luminescence, 20 h;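 further: Gal4-VP16 expression switched on by copper sulfate through the metallothionein promoter; potency means the concentration at half of the fitted maximal effect; nearly all actives have a fitted effect of over 50% in size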
# IL1B secr inh – inflammasome signaling inhibition, IL-1 beta readout; THP-1 LPS/ATP IL-1B secretion, AlphaLISA, 16 h; active compounds read low; 360,000 tested, 4.7% active; AID 743279; activity change, % at 57.5 µM; in the data active means activity change below about -50%; inconclusive means mostly about -30% to -49%
#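 THP-1 cells pretreated 1 hr with compounds (up to 57.5 uM final), then stimulated with LPS (250 ng/mL final) plus ATP (1.25 mM final); secreted IL-1B measured by AlphaLISA after 16 hr, decreased signal indicating inhibition.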
# Active calls of the source: *; ? = inconclusive; nt = no result shown; [ ] = another dose, or the depositor's remark. Unless noted, the call rests on the fitted dose curve; in most records, active means well fitted curve in the direction sought with a large enough effect; inconclusive means small, poorly fitted or top-dose-only effect, or another doubt; inactive means no such curve, though single readings can be large; an effect the other way counts as inactive or inconclusive. Unless noted, on the % scale 0 is the no-effect control and ±100 the full control effect.
SMILES,DT40 TDP1 no CPT,RORg inh,TDP1 cell CPT,LDHA inh,VP16 counter,IL1B secr inh
COc1cccc(NC(=O)CCS(=O)(=O)c2cc(-c3cc(C)no3)ccc2OC)c1,nt,nt,nt,-2.4,nt,nt
CN(C)CCOC(=O)c1ccc2[nH]c3c(c2c1)CSCC3,-17.1%,-30.0%,-23.7%,5.1,-14.3%,-73.7*
Cc1ccc(C(=O)c2ccccc2C(=O)OC/C=C/c2ccccc2)cc1C,nt,nt,nt,-7.1,nt,nt
CC(C)=CCc1c2c(c(O)c3c(=O)c(O)c(-c4ccccc4)oc13)C=CC(C)(C)O2,-9.7%,-15.5%,-6.3%,nt,-2.5%,nt
O=C(NCc1cccnc1)c1cc(C2CCCCN2S(=O)(=O)c2cccc3cccnc23)on1 (configuration not stated),?,nt,11.6µM*,1.7,nt,20.1
Cn1c(Cl)nc2c1c(=O)n(Cc1ccc(Cl)cc1Cl)c(=O)n2C,nt,nt,nt,0.7,nt,nt
Cn1c(=O)[nH]c(=O)c2c1nc(NCCO)n2Cc1cccc2ccccc12,nt,nt,nt,6.7,nt,nt
CCCCN(CCCC)CCNC(=O)C1=C(C)C(=O)OC12CCN(C(C)=O)CC2,nt,nt,nt,-5.4,nt,nt
CC(C)Oc1ccc(CNC(=S)N/N=C/c2cccnc2)cc1,?,3.98µM*,?,-4.3,12.6µM*,8.5
CCN(CC)Cc1c(O)ccc2occ(C(=O)c3ccccc3)c12,-13.2%,nt,?,-1.4,nt,0.0
O=C(/C=C/c1ccccc1)Nc1nc2n(n1)C(c1ccc(F)cc1)C=C(c1ccccc1)N2 (configuration not stated),8.2µM*,nt,7.31µM*,-16.5,nt,nt
COc1ncnc2c1ncn2CCCNCC(C)c1ccccc1 (configuration not stated),-7.6%,nt,3.4%,-7.1,nt,-8.9
O=Cc1cc2ccc(Br)cc2[nH]1,nt,nt,nt,2.4,nt,nt
O=C(Nc1c(-c2ccccc2)nc2sccn12)c1cccc(S(=O)(=O)N2CCCC2)c1,nt,nt,nt,8.7,nt,nt
COc1ccc(NC(=O)C(=O)N/N=C\c2ccc(CNC(=O)C(=O)Nc3ccc(C)c(C)c3)o2)c(OC)c1,9.2µM*,11.0%[1.91 µM],5.17µM*,0.7,3.16µM*,28.0
CCCN1CN(CCc2ccccc2)CNC1=S,?,1.12µM*,-3.2%,-1.3,1.78µM*,10.5
COC(CNC(=O)CS(=O)Cc1nc(-c2ccccc2C)oc1C)OC (configuration not stated),nt,nt,nt,1.1,nt,nt
COC(=O)c1ccc(COC(=O)CNC(=O)CNC(=O)c2ccc(C)cc2)cc1,16.4%,6.5%,-15.8%,-3.3,-0.3%,-12.7
Cc1ccc(C2=NOC(=O)/C2=C\C=C\c2ccccc2)cc1,4.61µM*,14.1µM*,4.61µM*,-2.4,?,-95.7*
CN(C)C(=O)CCc1ccc2c3c([nH]c2c1)[C@]1(CCc2ccccc2)[C@@H](C(=O)N2CCCCC2)C[C@H](CC(=O)NCc2ccco2)C(=O)N1CC3,?,nt,-12.8%,-4.0,nt,-22.1
COc1cc(C2c3cc4c(cc3OC(NNC(N)=O)C2C)OCO4)cc(OC)c1OC (configuration not stated),1.3µM*,nt,1.3µM*,3.4,nt,-65.6*
O=C(NC1CCCCCC1)C1CCN(c2nc3ccccc3o2)CC1,16.4µM*,31.3%,?,-4.4,-3.6%,17.6
Cc1ccc(S(=O)(=O)Nc2ccnc3ccccc23)cc1,20.6µM*,13.9%,?,-14.0,6.7%,-8.1
Cc1cc(=O)n2[nH]c(N)c(N=Nc3ccccc3F)c2n1,16.4µM*,10µM*,?,3.1,10.6%,9.8
CC(=O)/C(=N/Nc1cccc(Cl)c1)Sc1nnc(C(O)c2ccccc2)n1-c1ccccc1 (configuration not stated),-16.7%,-8.6%,-12.2%,-5.9,-12.6%,9.6
Cc1cc(C(=O)N2CCCC(CO)(Cc3ccc(F)cc3)C2)c(C)o1 (configuration not stated),23.1µM*,8.7%,23.1µM*,-1.0,-12.9%,-25.2
COc1ccc(NC(=O)CC2Nc3ccccc3NC2=O)cc1 (configuration not stated),23.1µM*,nt,?,-2.2,nt,nt
CCC(C)c1ccc(C2C3=C(Nc4nc(N)[nH]c(=O)c42)c2ccccc2C3=O)cc1 (configuration not stated),?,12.6µM*,4.7%,-13.5,?,-1.9
S=C(NCCc1ccccc1)N1CCN(C23CC4CC(CC(C4)C2)C3)CC1,8.2µM*,18.3%,10.3µM*,-7.1,-11.2%,-84.2*

# Compound activity deposited in PubChem by National Center for Advancing Translational Sciences (NCATS).
